In the library only some 1.8% were active in any assay of this set; here they are far more common.
TRPML1 ag = qHTS for Agonists of the Human Mucolipin Transient Receptor Potential 1 (TRPML1) | Mucolipin-1 (Homo sapiens), Q9GZU1 | TRPML1-expressing cells, Ca2+ dye fluorescence, FDSS | activation, % (no concentration beside the values) | 410,000 compounds, 0.12% hits | AID 624414, 2012; in the data active = activation above about 50%; inconclusive = mostly about 30% to 49%; also: 0% is about no effect
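Agonist activity was taken from a 110 s kinetic Ca2+ dye read on the FDSS after pinning compounds onto TRPML1-DL cells. The cells were seeded at 1,500/well with Tet inducer, incubated about 16 h, then dye-loaded at room temperature.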
GLP1R inv ag = qHTS of GLP-1 Receptor Inverse Agonists (Inhibition Mode) | 410,000 compounds, 1.6% hits | Glucagon-like peptide 1 receptor (Homo sapiens), P43220 | Potency, µM (highest dose often 38.3 µM), inactives show at the highest dose activity change, negative = inhibition, most hits filed as inhibitors | HEK293 GLP-1R CRE-luciferase, luminescence, 24 h; GLP-1R form is constitutively active; also: potency is read from the fitted curve at half-maximal effect; % is scaled to controls: 0 for no effect and ±100 for the full control effect; nearly all actives have a fitted effect of over 55% in size
Target sequence (P43220 whole entry, looked up): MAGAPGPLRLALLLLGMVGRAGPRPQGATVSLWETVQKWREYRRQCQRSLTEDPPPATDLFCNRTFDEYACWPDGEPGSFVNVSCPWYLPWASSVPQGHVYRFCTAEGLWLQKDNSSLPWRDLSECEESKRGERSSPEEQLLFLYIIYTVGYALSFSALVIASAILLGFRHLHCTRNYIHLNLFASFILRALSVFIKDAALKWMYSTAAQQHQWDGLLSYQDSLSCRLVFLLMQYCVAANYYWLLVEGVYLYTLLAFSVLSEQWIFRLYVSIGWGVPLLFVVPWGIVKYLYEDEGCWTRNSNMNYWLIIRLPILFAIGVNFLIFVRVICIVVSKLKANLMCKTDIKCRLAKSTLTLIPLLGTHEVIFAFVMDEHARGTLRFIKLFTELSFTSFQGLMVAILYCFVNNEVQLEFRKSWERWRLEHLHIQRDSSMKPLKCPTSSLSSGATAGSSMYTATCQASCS
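Cells are plated, allowed 12 hours at 37 deg C, then treated with compounds for 24 hr before luciferase detection reagent is added and luminescence is read after 12 min at room temperature. The HEK293 line carries constitutively active GLP-1R with a cAMP-responsive reporter.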
TRPML1 blocker = qHTS for Inhibitors of the Human Mucolipin Transient Receptor Potential 1 (TRPML1); 390,000 compounds, 0.02% hits; activity change, negative = inhibition, % (no concentration beside the values); TRPML1-inducible cells, Ca2+ dye fluorescence, FDSS; stronger effect = lower value; inhibition of EC80 agonist-evoked calcium signal; in the data active = activity change below about -50%; inconclusive = between about -30% and that limit;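 also: stimulus is agonist 54-4 at its EC80 concentration; % is scaled to controls: 0 for no effect and ±100 for the full control effect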
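Tet-induced TRPML1-DL cells loaded with Ca8 no-wash calcium dye were read kinetically on FDSS. Compound addition was followed by EC80 agonist 54-4 (4 uM final); inhibition was read over 110 s.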
GLP1R cytotox = qHTS of GLP-1 Receptor Inverse Agonists: Cytotox Screen | Potency, µM (highest dose often 38.3 µM), for inactives: top-dose activity change, negative = inhibition, most hits filed as inhibitors | AID 624418, 2012 | 410,000 compounds, 0.13% hits | HEK293 cAMP-luciferase reporter cells, luminescence, 24 h;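 also: loss of luciferase light is scored as toxicity; potency is read from the fitted curve at half-maximal effect; % is scaled to controls: 0 for no effect and ±100 for the full control effect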
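Seeding density was 200 cells/uL; after overnight-length (12 h) culture, 23 nL compounds went on for 24 h at 37 °C. Readout used a luciferase detection reagent, luminescence taken after 12 min at room temperature.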
GLP-1R agonist = qHTS of GLP-1 Receptor Agonists; Glucagon-like peptide 1 receptor (Homo sapiens), P43220; HEK293 GLP-1R CRE-luciferase, luminescence, 4-6 h; cells express a hypersensitive GLP-1R form; Potency, µM (titrated, usually from 45.6 µM), for the others: at the top dose activation, hits mostly activators; 380,000 compounds, 0.007% hits; AID 624172, 2012; also: potency is read from the fitted curve at half-maximal effect; % of control where 0% means no effect
* marks the source's active call; other numbers are inactive results; ? = inconclusive; . = no result given. Unless noted, calls follow the shape of the dose curve; as a rule, active = well fitted curve in the direction sought with a large enough effect; inconclusive = small, poorly fitted or top-dose-only effect, or another doubt; inactive = no such curve, though single readings can be large; an effect the other way counts as inactive or inconclusive.

SMILES	TRPML1 ag	GLP1R inv ag	TRPML1 blocker	GLP1R cytotox	GLP-1R agonist
CC(=O)c1cccc(NC(=O)c2cccc(NC(=O)c3ccco3)c2)c1	0	18%	-16	18%	5%
Cc1cc(N2CCOCC2)nc(NCc2ccccc2)n1	80*	-26%	-7	2%	1%
CN(C)c1ccc(/C=C(\C#N)C(=O)c2ccccc2)cc1	72*	-4%	?	1%	0%
O=C(O)CC(CC(=O)O)c1ccc2c(c1)OCO2	0	.	.	.	.
CC(C)(C)OC(=O)N1CCN(c2nc(-c3cccs3)nc3ccccc23)CC1	-1	.	.	.	.
CCCCc1ccc(NC(=O)CC(C)(C)C)cc1	0	11µM*	-3	8%	12%
CC(C)(C)C(=O)OCOC(=O)C1N2C(=O)CC2S(=O)(=O)C1(C)C (configuration not stated)	.	.	.	.	-6%
CC(=O)Oc1ccc(C(=O)Nc2ccc3c(c2)OCCO3)cc1	0	?	8	8%	0%
O=S(=O)(c1ccc(-n2cnnn2)cc1)N1CCN(c2cccc(C(F)(F)F)c2)CC1	1	13%	23	7%	.
O=C(O)CCCC/C=C(\c1ccccc1)c1cccnc1	.	.	.	.	4%
CC(Oc1ccccc1)C(=O)Nc1nc(-c2ccccn2)cs1 (configuration not stated)	0	?	-8	?	11%
CC1CCN(C2=C(NS(=O)(=O)c3ccc(Br)cc3)C(=O)c3ccccc3C2=O)CC1	0	?	-11	?	0%
Cc1ccccc1C(=O)NC(NC(=S)Nc1ccc(S(N)(=O)=O)cc1)C(Cl)(Cl)Cl (configuration not stated)	-1	?	-13	-15%	-7%
Cc1cc(OC(C)C(=O)N(Cc2ccco2)Cc2ccco2)cc(C)c1Cl (configuration not stated)	5	10µM*	48	1%	.
Cc1cc2nc(C3CCN(CC4COc5ccccc5O4)CC3)[nH]c2cc1C (configuration not stated)	2	10µM*	14	-23%	-5%
CCOc1ccccc1NC(=O)C1CCN(S(=O)(=O)c2ccc3c(c2)CCCN3C(C)=O)CC1	0	5%	1	-1%	.
CCOc1ccc(CNC(c2ccccc2)c2ccccc2)cc1	2	7.1µM*	1	3%	10%
CCOc1cccc(/C=C(/C#N)c2nc3ccccc3[nH]2)c1OCC(=O)O	0	21%	-14	1%	-4%
CCOC(=O)N1CCN(S(=O)(=O)c2ccc(C(=O)N(CCCN(C)C)c3nc4c(C)c(C)ccc4s3)cc2)CC1	0	?	-11	-11%	6%
O=C(Nc1ccc2c(c1)N(C1CCCC1)C(=O)c1ccccc1S2)c1cccc(F)c1	1	?	8	7%	.
Cc1cc(OCCN2CC(C)OC(C)C2)ccc1[N+](=O)[O-] (configuration not stated)	-1	-2%	9	-11%	7%
O=C(N/N=C/c1ccccc1Cl)c1[nH]c2ccc(Br)cc2c1-c1ccccc1	71*	?	-21	?	16%
CCCN1CCN(C(=O)C2CCN(S(=O)(=O)c3c(C)noc3/C=C/c3ccc(C)cc3)CC2)CC1	1	3.2µM*	-17	?	8%
Cc1ccc(NC(=S)NC(NC(=O)c2ccccc2)C(Cl)(Cl)Cl)c(C)c1 (configuration not stated)	2	3.5µM*	17	?	-23%
NS(=O)(=O)c1ccc(CCNC(=O)c2cc(-c3ccc(Br)cc3)nc3ccccc23)cc1	3	?	-4	11µM*	-1%
SMILES	TRPML1 ag	GLP1R inv ag	TRPML1 blocker	GLP1R cytotox	GLP-1R agonist
Cc1nn(-c2ccc3nnc(C)n3n2)c(C)c1CCC(=O)Nc1ccc(OC(F)(F)F)cc1	0	8%	-23	1%	.
CN(CC(=O)N1CCc2ccccc21)S(=O)(=O)c1ccc(Cl)cc1	3	?	-3	3%	3%
CCc1ccc(NC(=O)c2nc(SCc3ccccc3F)ncc2Cl)cc1	0	.	.	.	.
O=S1(=O)c2ccc(Br)cc2OC(COCc2ccccc2)CN1Cc1ccccc1 (configuration not stated)	4	10µM*	23	-6%	11%
O=C1CN(C(=O)c2ccc(Br)o2)C(c2ccccc2)c2cc(F)ccc2N1 (configuration not stated)	2	7.9µM*	-11	-27%	6%
CSCC[C@H](NC(=O)N1CCn2c1nc1ccccc12)C(=O)NCc1ccc(F)cc1	0	?	-7	-4%	-1%
COc1cc(/C=C/c2ccc3cccc(OC)c3n2)c(OC(C)=O)c([N+](=O)[O-])c1	0	-24%	-4	-26%	-17%
COc1ccc(OC)c(/C=C2/Sc3ccccc3C2=O)c1	54*	18%	-12	-9%	4%
CCC1CN(C(=O)N2CCC(C(=O)NCCc3ccccc3Cl)CC2)c2cc(C)ccc2O1 (configuration not stated)	2	-30%	30	-13%	.
CC1=Nc2cc(C(=O)NC3CCC(C)CC3)ccc2Sc2c(C)ccc(C)c21 (configuration not stated)	2	0.79µM*	-12	?	20%
Cc1cc(N/N=C/c2ccc(Cl)cc2)nc(NCc2ccccc2)n1	1	4.5µM*	5	-16%	19%
CC1=CCC(C(=O)N/N=C/c2cccs2)C(c2ccc(F)cc2)C1 (configuration not stated)	5	10µM*	14	-14%	0%
COc1cc(OC)c(-c2c3cc(O)c(=O)cc-3oc3cc(O)c(O)cc23)cc1OC	112*	4.5µM*	-10	?	-3%
COc1c2occc2c(OC(C)=O)c2c(=O)cc(C)oc12	-1	10µM*	-1	-15%	10%
CC(C)CC(=O)Nc1cccc(-c2csc(-c3ccccc3)n2)c1	2	10µM*	-8	-7%	2%
C[C@@H]1CN([C@@H](C)CO)C(=O)c2ccccc2-c2ccccc2CO[C@@H]1CN(C)S(=O)(=O)c1ccc(C(F)(F)F)cc1	0	10µM*	1	-42%	10%
CC1Nc2ncnc(N3CCN(c4ccccc4)CC3)c2N(Cc2ccc(Cl)cc2)C1=O (configuration not stated)	0	10µM*	17	-56%	0%
COc1ccccc1C(CNC(=O)c1ccc(-c2ccccc2Cl)o1)N1CCCC1 (configuration not stated)	13	4.5µM*	6	?	21%
O=C1c2ccccc2NC(c2cn[nH]c2-c2ccccc2)N1O (configuration not stated)	2	4%	-58*	-8%	-3%

Assay outcomes deposited in PubChem BioAssay by National Center for Advancing Translational Sciences (NCATS).
